Source: PubChem (National Center for Advancing Translational Sciences (NCATS))
GLP1R cytotox: cytotoxicity in counter-screen for GLP-1R inverse agonists | HEK293 cAMP-luciferase reporter cells, luminescence, 24 h | Potency, µM (highest dose often 38.3 µM), inactives show top-dose activity change, negative = inhibition, most hits filed as inhibitors | 410,000 tested, 0.13% active | AID 624418;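 also: loss of luciferase light is scored as toxicity; % is scaled to controls: 0 for no effect and ±100 for the full control effect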
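1536-well qHTS counterscreen of the MLSMR; 200 cells/uL, 12 h pre-incubation, 23 nL cpd, 24 h at 37 deg C 5% CO2, luciferase detection reagent, 12 min RT, luminescence. Inhibition = undesired.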
BRCA1 expr act: activators of BRCA1 expression; MCF7-BRCA1-FFLuc reporter, luminescence, 48 h; response scale: scaled: vehicle 0%, 10 µM genistein 100%; Potency, µM (doses to about 46.1 µM), inactives show at the top dose activation, hits mostly activators; 380,000 tested, 1.1% active; AID 624202; also: nearly all actives have a fitted effect of over 80% in size
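MCF7-BRCA1-FFLuc, 2000 cells/well; 2 h attach, 37 °C/5% CO2; compound 48 h; luciferase substrate 15 min; luminescence end-point. Norm. to genistein 10 microM max activation and DMSO; concentration-response curves fitted.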
GLP-1R agonist: GLP-1 receptor (human) agonism; P43220; HEK293 GLP-1R CRE-luciferase, luminescence, 4-6 h; cells express a hypersensitive GLP-1R form; Potency, µM (titrated, usually from 45.6 µM), for the others: top-dose activation, actives largely listed as activators; 380,000 tested, 0.007% active; AID 624172; also: % of control where 0% means no effect
Target sequence (P43220 whole entry, looked up): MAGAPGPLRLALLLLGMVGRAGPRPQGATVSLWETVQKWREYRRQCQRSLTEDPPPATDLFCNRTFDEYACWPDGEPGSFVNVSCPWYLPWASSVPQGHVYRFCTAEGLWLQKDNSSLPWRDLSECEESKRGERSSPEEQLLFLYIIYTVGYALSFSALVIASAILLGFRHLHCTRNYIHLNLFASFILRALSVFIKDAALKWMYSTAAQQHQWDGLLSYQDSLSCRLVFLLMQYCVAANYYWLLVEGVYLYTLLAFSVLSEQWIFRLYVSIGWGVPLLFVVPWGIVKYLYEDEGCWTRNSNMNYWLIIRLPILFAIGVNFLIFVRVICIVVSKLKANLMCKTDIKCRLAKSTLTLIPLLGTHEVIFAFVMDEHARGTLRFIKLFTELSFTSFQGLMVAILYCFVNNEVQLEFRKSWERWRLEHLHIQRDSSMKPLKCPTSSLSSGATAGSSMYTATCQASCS
GLP1R inv ag: inverse agonists of human GLP-1 receptor. 410,000 tested, 1.6% active. AID 624417. HEK293 GLP-1R CRE-luciferase, luminescence, 24 h; GLP-1R form is constitutively active. Potency, µM (series often up to 38.3 µM), for the others: at the top dose activity change, negative = inhibition, actives largely listed as inhibitors. P43220; also: % is scaled to controls: 0 for no effect and ±100 for the full control effect; nearly all actives have a fitted effect of over 55% in size
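HEK293 cells stably co-expressing constitutively active GLP-1R and a cAMP-responsive luciferase reporter were seeded in DMEM with 10% Nu serum, given compounds after 12 h, and incubated 24 h at 37 deg C. Luminescence was then read.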
* hit, by the source's call; ? = inconclusive; . = not tested or not shown; [ ] = remark or other dose. Sampled rows, rich in hits. Any-hit rate of the full collection: about 2.6%. Calls follow the shape of the dose curve; as a rule, active = well fitted curve in the direction sought with a large enough effect; inconclusive = small, poorly fitted or top-dose-only effect, or another doubt; inactive = no such curve, though single readings can be large; an effect the other way counts as inactive or inconclusive. Potency is read from the fitted curve at half-maximal effect.

SMILES	GLP1R cytotox	BRCA1 expr act	GLP-1R agonist	GLP1R inv ag
Cc1ccc(C(c2sc3nc(C)nn3c2O)N2CCN(c3ccccc3F)CC2)cc1 (centres undefined)	-16%	-12%	-7%	8.9µM*
CCc1cc2c(CN(C)Cc3ccccc3F)cc(=O)oc2cc1O	452%	-62%	21%	?
c1ccc(-n2nnc(-c3nccs3)n2)cc1	5%	2.8µM*	-3%	8%
Cc1ccc(S(=O)(=O)c2c(C)cc(C)nc2Oc2cccc(C(F)(F)F)c2)cc1	4%	-36%	-10%	5µM*
CCc1ccc(CN(C)C(=O)c2cc(COc3ccc(OC)cc3Cl)on2)nc1	6%	8.9µM*	16%	?
COc1ccc(-c2ccc(C(=O)Nc3cccc(N(C)C)c3)c3occc23)c(C)c1	2%	2.5µM*	-1%	?
COC(=O)N(C)C[C@@H]1OCc2cn(nn2)CCCC(=O)N([C@@H](C)CO)C[C@H]1C	2%	-3%	-4%	-8%
COc1ccc(CC(=O)OCC(=O)c2ccc[nH]2)cc1	-12%	-7%	1%	-16%
O=C1c2ccsc2SCCN1Cc1c(F)cccc1Cl	1%	-1%	13%	13µM*
Cc1ccc(-n2cc3c(c2-c2ccccc2Br)c(=O)n(C)c(=O)n3C)cc1N	-8%	.	.	18%
CC(=O)NC1Sc2ccccc2N=C1c1ccccc1 (centres undefined)	-1%	10µM*	3%	5%
CN(Cc1ccccc1)S(=O)(=O)c1ccc(NC(=S)NC(=O)C2CCCCC2)cc1	5%	-88%	3%	2.5µM*
CC(C)COC(=O)N(C)c1ccc(C(O)(C(F)(F)F)C(F)(F)F)cc1	4%	-3%	10%	8.9µM*
COc1ccc(NC(=O)C/C(C)=N/NC(=O)c2cccs2)c([N+](=O)[O-])c1	?	14%	20%	5%
CCOC(=O)/C(=N/Nc1ccccc1)N1CCCc2ccccc21	4%	-48%	0%	?
Cc1cccc(CCNC(=O)C2CCN(S(=O)(=O)c3ccccc3)CC2)c1	-15%	20%	4%	?
CCOC(=O)c1c2c(n(C)c1C)C(=O)C(=O)c1ccc(Br)cc1-2	-23%	-92%	10%	?
O=C(CCSc1ccc(Cl)cc1)N1CCCCCC1	3%	13µM*	0%	?
CCOC(=O)C(=NC1CCS(=O)(=O)C1)NNc1cc(Cl)ccc1Cl (centres undefined)	?	-15%	1%	?
CC(C)Cc1cc(C(=O)NCc2cccnc2)no1	11%	48%	3%	-15%
COC(=O)Cc1ccc(NC(=O)c2ccc(Br)o2)cc1	-7%	13µM*	-10%	9%
Cc1sc2ncn(CCC(=O)O)c(=O)c2c1C	0%	0%	-5%	-4%
Clc1ccc(-c2cc3ccccc3nc2N2CCCC2)cc1	-20%	-9%	-2%	?
O=C(CSc1ncnc2c1cnn2CCc1ccccc1)Nc1cccc(C(F)(F)F)c1	-30%	-3%	-23%	7.9µM*
CCN(CC1COc2ccccc2O1)C(=S)NCCCN(C)C (centres undefined)	-10%	-11%	-6%	7.1µM*
SMILES	GLP1R cytotox	BRCA1 expr act	GLP-1R agonist	GLP1R inv ag
O=C(CN1C(=O)COc2ccc(S(=O)(=O)NC3CCCC3)cc21)Nc1ccc(Cl)cc1	-10%	.	.	?
COc1ccc(NC(=O)CN(Cc2ccccc2)S(=O)(=O)c2ccc(C)cc2)cc1Cl	-5%	.	.	10µM*
CC1(C)CC(NC(=O)c2cccc(S(=O)(=O)N(Cc3ccccc3)c3ccccc3)c2)CC(C)(C)N1	?	-85%	-29%	?
O=C(Nc1ccc2c(c1)OCO2)c1c(F)cccc1F	12%	4.5µM*	9%	7%
Cc1ccccc1CN1CCc2c(OCC(=O)N3CCCc4ccccc43)cccc2C1=O	-16%	-80%	-3%	10µM*
Cn1c(SCc2ccc(F)cc2)nnc1-c1cccs1	-17%	4.5µM*	-5%	-15%
COc1ccc(CCCc2nnc(SCC(=O)NN)o2)c(C)c1	-2%	-25%	10%	-31%
Cn1c(=N)n(CC(=O)O)c2ccccc21	20%	27%	8%	22%
Oc1ccc(F)c2cccnc12	?	-53%	2%	?
CC(Oc1ccccc1)C(=O)N1CCN(S(=O)(=O)c2ccc(OC(F)(F)F)cc2)CC1 (centres undefined)	-6%	-24%	1%	-7%
O=C(CN1C(=O)NC(c2ccccc2)(c2ccccc2)C1=O)N1CCN(c2ccc(F)cc2)CC1	?	-51%	0%	7.9µM*
Cc1ccc(Cl)cc1-c1cc(C(=O)NCc2cc(C(F)(F)F)cc(C(F)(F)F)c2)[nH]n1	-17%	-21%	-5%	?
c1ccc(OCCOc2ncnc3sccc23)cc1	-9%	7.1µM*	2%	1%
CN(C=O)c1ccc(CSc2ccccc2)cc1	2%	8.9µM*	5%	4%
COc1ccc(C)cc1S(=O)(=O)Nc1ccc(F)c(Cl)c1	-8%	-27%	-3%	10µM*
O=C(CNC(=O)C12CC3CC(CC(C3)C1)C2)Nc1ncccc1O	-15%	13%	-5%	-19%
COc1cc(NC(=O)Nc2ccccc2OC)c(OC)cc1NC(=O)CN1CCCCC1	-29%	-8%	-1%	?
Cc1ccc(Cl)cc1NC(=O)CSCc1cnn(-c2ccccc2)c1-n1cccc1	-11%	.	.	10µM*
CC(=O)N/N=C/c1ccc([N+](=O)[O-])o1	.	.	-5%	.
C(=NN=Cc1c[nH]c2ccccc12)c1c[nH]c2ccccc12	-3%	43%	3%	-5%
CC(CC(c1ccccc1)c1ccccc1)NC(C)(C)C (centres undefined)	.	.	1%	.
Cc1onc(-c2ccccc2Cl)c1C(=O)Oc1ccc(Br)cc1	-4%	.	.	-3%
Brc1ccc(/C=C/C=N/Nc2nc3ccccc3s2)cc1	2%	8.9µM*	-12%	0%
CCC(COC)NCc1cn(-c2ccc(OC)cc2)nc1-c1cccc(F)c1 (centres undefined)	?	0%	4%	4.5µM*
Cc1ccccc1NC(=O)N1CCc2c(sc3c2CCCC3)C1c1ccccc1 (centres undefined)	13%	.	.	10µM*
CCC(Oc1ccc(F)cc1)C(=O)Nc1nc(-c2ccc(F)cc2)ns1 (centres undefined)	-24%	.	.	10µM*
CCc1ccc(NC(=O)c2sc3nc(C)c(C(=O)Nc4ccc(C)cc4C)c(-c4ccco4)c3c2N)cc1	47%	.	.	9%
Cc1cccc(-c2nc3cc([N+](=O)[O-])ccc3o2)c1	-1%	2.5µM*	4%	67%
